Peg3 promoter = inhibitors of Peg3 promoter. HeLa PEG-Prom luciferase reporter, luminescence, overnight. inhibition, % at 20 µM. actives 1.7% (n = 360,000). AID 588405;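 active means inhibition of at least 50% at 20 µM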
CF NFkB block = blocks PAF-induced NF-kB reporter in cystic fibrosis cells | actives 0.86% (n = 360,000) | inhibition, % at 5 µM | KKLEB NF-kB-GFP reporter, GFP fluorescence overnight;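 active means at least 50% inhibition at 5 µM, scaled per plate between neutral and stimulator controls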;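 further: PAF is a Pseudomonas aeruginosa culture filtrate used as stimulus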
TRPM1 prom inh = reduces MITF-dependent TRPM1 promoter luciferase signal; actives 0.83% (n = 330,000); SK-MEL-5 TRPM1 promoter luciferase, 24 h; inhibition, % at 12.5 µM;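 active means mean inhibition across replicates of 60% or more, whatever share of single replicates reaches that level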
KKLEB tox = CF airway cell cytotoxicity counter-screen; KKLEB CF airway cells viability, ATPlite luminescence, overnight; hits give low values; cells stimulated with P. aeruginosa culture filtrate; activity change (cytotoxicity), % at 5 µM; actives 0.36% (n = 360,000);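 active means corrected activity change at or below -50% at 5 µM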
LMP1 NFkB inh = reduces LMP1-driven NF-kappaB luciferase signal | AID 504558 | inhibition, % at 12.5 µM | LMP1-induced NF-kappaB luciferase reporter cells, luminescence | actives 0.69% (n = 350,000); in the data active means inhibition above about 41%
HIF-2a inh = blocks HIF-2a reporter activity | inhibition, % at 18.8 µM | 786-0 RCC cells HIF-2a reporter, luciferase luminescence, overnight | AID 624352 | actives 0.72% (n = 360,000);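 active means inhibition of the luminescence signal of 40% or more relative to plate controls, in a single-dose primary screen at 18.75 µM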
Hits are given with their value; - = inactive; ? = inconclusive; . = no result shown. Compounds with a hit are over-represented: about 3% of the library has one in this group of screens.

SMILES	Peg3 promoter	CF NFkB block	TRPM1 prom inh	KKLEB tox	LMP1 NFkB inh	HIF-2a inh
CCC1(C)Cc2c(sc3nnn(CC(=O)Nc4cccc5ccccc45)c(=O)c23)CO1 (stereo not drawn)	56.5	-	-	-	-	-
COc1ccc(Cc2nnc(N/N=C/c3ccc(O)cc3)[nH]c2=O)cc1OC	59	-	-	-	61	-
O=C(NS(=O)(=O)c1ccc2ccc(S(=O)(=O)NCCSc3ccccc3)cc2c1)c1cccc2ccccc12	.	.	.	.	.	-
O=c1ccc(-c2nc3ccccc3n2C(CCc2ccccc2)c2nc3ccccc3[nH]2)c[nH]1 (stereo not drawn)	.	.	.	.	.	-
Cc1cccc(C(=O)N[C@H](C(=O)Nc2ncc(C)s2)C(C)C)c1	60	-	-	-	-	-
Cc1ccc(OCC(=O)NNC(=S)NC(=O)C2CCCCC2)c(C)c1	-	-	-	-	45.0	-
COc1cccc(-n2c(SCC(=O)N3CCc4ccccc43)nnc2-c2c[nH]c3ccccc23)c1	100.8	60.1	-	-57.9	-	-
O=C(c1cc(Cl)nc2ccccc12)N1CCN(S(=O)(=O)c2cccc(F)c2)CC1	-	-	-	-	-	-
Oc1ccc(C=Nc2ccc(N3CCOCC3)cc2)c(O)c1	-	-	-	-	-	-
O=C(Cc1ccccc1)N/N=C/c1cc(Br)cc(Br)c1O	54	-	-	-	-	-
CCOC(=O)c1c(-c2ccccc2)oc2ccc(OCC(O)CN(C)C)cc12 (stereo not drawn)	105.3	-	-	-	-	-
O=C(Nc1ccc(Cl)c(Cl)c1)Nc1nnc(CSc2ccccc2)s1	-	73	-	-56	-	-
Cc1cc(O)c2c(c1O)C(=O)[C@]13C(=C2O)C(=O)[C@@H]2[C@@H](O)[C@H]1[C@@H]1[C@H](O)[C@H]3C(=O)C3=C(O)c4c(O)cc(C)c(O)c4C(=O)[C@]312	-	53.0	?	-	-	-
Cn1c2ccccc2c2cc(/C=N/NC(=O)c3cc(O)cc(O)c3)ccc21	-	-	-	-	-	-
Cn1c(=N)n(CC(=O)c2ccc(Cl)c(Cl)c2)c2ccccc21	81	-	-	-	-	-
Cc1ccsc1/C=C/c1ccc2cccc(O)c2n1	80	-	-	-	-	-
O=C(NC1CCCCC1)C1c2ccccc2OCC(=O)N1Cc1ccco1 (stereo not drawn)	.	.	.	.	.	-
C=C1C(=O)OC2C1CCC(C)C1C=CC(=O)C12C (stereo not drawn)	-	-	69	-	-	-
COCCCn1cc(CN2CC(N3CCCCC3)CS2(=O)=O)nn1 (stereo not drawn)	.	.	.	.	.	-
CCc1nc2c(OCc3cccc(OC)c3)cccn2c1N(C)C(=O)c1ccccc1F	-	-	.	-	.	-
CCC1CCCCN1S(=O)(=O)c1ccc2c(c1)CCN2C(=O)C1CCC1 (stereo not drawn)	-	-	-	-	-	-
CN(Cc1ccc(F)cc1)C(=O)CN1CCN(S(=O)(=O)c2ccc3c(c2)OCCCO3)CC1	-	-	.	-	48	-
CCOC(=O)N1CCC(Nc2c(-c3ccc(C)c(C)c3)c(=O)c2=O)CC1	-	-	-	-	53	-
Cc1ccc(S(=O)(=O)NN=Cc2ccccc2Cl)cc1	-	-	.	-	-	-
CC(=O)NC(c1ccccc1)c1nc(-c2ccc(F)c(Cl)c2)cs1 (stereo not drawn)	-	-	.	-	.	-
SMILES	Peg3 promoter	CF NFkB block	TRPM1 prom inh	KKLEB tox	LMP1 NFkB inh	HIF-2a inh
COc1ccccc1-c1cnc(C(O)c2ccc(CN3CCCCC3)cc2)[nH]1 (stereo not drawn)	-	-	.	-	.	-
CS(=O)(=O)c1nc(S(=O)(=O)c2ccc(Cl)cc2)c(N2CCOCC2)s1	-	-	67	-	-	-
O=C(Nc1ccc(N2CCN(C(=O)c3ccc(Cl)cc3)CC2)cc1)c1ccc2c(c1)OCCO2	-	-	73.3	-	-	-
CCOC(=O)c1nnn(-c2ccccc2)c1C	-	-	-	-	-	-
COc1ccc(N=N/C(=C\O)C(=O)c2cccs2)cc1	-	76	-	-	-	-
Cc1cccc(C(O)c2ncc(-c3cccc(C(F)(F)F)c3)[nH]2)c1C (stereo not drawn)	-	-	.	-	.	-
CC1=C/C(=N\NC(=S)Nc2cccnc2)CC(C)(C)C1	-	-	62	-	-	-
C=Cc1ccc(Cn2c(C)c(C(=O)NCc3ccccc3C(F)(F)F)sc2=O)cc1	-	-	.	-	.	-
CC1=NN(c2nc(N)nc(/C(C#N)=C/c3ccc([N+](=O)[O-])o3)n2)C(C)(C)C1	102	-	91	-69	-	-
CC1CCN(S(=O)(=O)c2ccc3c(c2)C(=NO)c2cc(S(=O)(=O)N4CCC(C)CC4)ccc2-3)CC1	100	83	100	-	-	-
COC1=CC(=O)C(OC)=C(OC)C1=O	63	58	-	-	-	-
C[C@H]1C[C@@H]2[C@H]([C@@H](O)C[C@@]3(C)[C@H]2CC[C@]3(O)C(=O)CO)[C@@]2(C)C=CC(=O)C=C12	-	74	-	-	-	-
CC(C)C[C@H]1CN(CCCC[C@@H]2CNC(=O)C(=O)N2CC2CCCCC2)C(=O)C(=O)N1CC1CCCCC1	.	.	.	.	.	-
CCC[C@H](CN[C@@H](CNC)[C@H](C)O)NCCc1ccc(OC)cc1	-	-	-	-	-	-
CCOc1ccc(NC(=O)c2ccc(N3CC4CC(C3)c3cccc(=O)n3C4)c(NC(=O)c3cccnc3)c2)cc1 (stereo not drawn)	-	-	-	-	61	-
CCC(=O)NC(C)c1cc(Cl)c2cccnc2c1O (stereo not drawn)	-	-	-	-	-	-
CCCCCCCCNS(=O)(=O)CCNCc1ccc(OC)cc1	61.1	-	-	-	-	-
CCC[C@H]1CN(Cc2cccnc2)C(=O)[C@@H]1CC(=O)Nc1ccc(Br)cc1	-	-	.	-	-	-
COCCCNC(=O)c1ccc(Cn2c(=O)c3ccccc3n(Cc3ccccc3C)c2=O)cc1	-	-	-	-	-	-
CC(C)CC[n+]1ccccc1/C=C/c1ccc(N(C)C)cc1	-	-	73.0	-	-	-
CN(C)CCCN(C(=O)c1cc(-c2cccs2)nc2ccccc12)c1nc2ccc(F)cc2s1	112	-	87	-	-	-
Cc1ccccc1Nc1nc(-c2sc(NC(=O)c3ccco3)nc2C)cs1	-	-	-	-	-	-
OC(c1cc(-c2ccc(Cl)cc2)nc2ccccc12)C1CCCCN1 (stereo not drawn)	109	-	-	-	-	-
O=C(Cc1ccc([N+](=O)[O-])cc1)N/N=C/c1ccc([N+](=O)[O-])o1	-	-	.	-	-	-
